The supplement of paper PMC7156485
± gives the standard deviation of the averaged measurements.
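Also: TDF denotes transformed human dermal fibroblasts of mesenchymal origin.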

The molecules below were run on HCC1569 (assay: cell number relative to DMSO (% of DMSO); higher = more cells (less growth inhibition / toxicity)). Conditions: concentration: 10 µM; 24 h.
Procedure, shortened: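 After 24 h at 37 °C with compounds at 10 µM, in triplicate, HCC1569 and TDF cells were fixed with 3.7% formaldehyde. Immunostaining used a rabbit anti-H1.0 antibody and an AlexaFluor 647 secondary, with DAPI, and six fields per well were imaged at ×10. H1.0 nuclear intensity or cell number is presented as percent of the plate control, from the median of replicates, with HCC1569 values smoothed for positional effects.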
Molecule `CN(C)CCC=C1c2ccccc2C=Cc2ccccc21.Cl` [Cyclobenzaprine hydrochloride] has a cell number of 99.3.
`C=CC(C)(C=Cc1ccc(O)cc1)CCC=C(C)C` (stereo not drawn) [Bakuchiol] gave a cell number of 84.7 ± 3.6.
Molecule `CCCC(=O)NCCc1c2n(c3ccc(OC)cc13)CCCc1ccccc1-2` has a cell number of 96.8.
`O=C(Nc1cccc(C(=O)Nc2ccc(S(=O)(=O)[O-])c3cc(S(=O)(=O)[O-])cc(S(=O)(=O)[O-])c23)c1)Nc1cccc(C(=O)Nc2ccc(S(=O)(=O)[O-])c3cc(S(=O)(=O)[O-])cc(S(=O)(=O)[O-])c23)c1.[Na+].[Na+].[Na+].[Na+].[Na+].[Na+]` was tested, and the cell number was 102.
For `CC(C)(C)c1cnc(CSc2cnc(NC(=O)C3CCNCC3)s2)o1`, the cell number was 105.
For `CNCC(O)C(O)C(O)C(O)CO` (stereo not drawn) [Meglumine], the cell number was 103.
In the case of `CCCCCCCCCCCC(CC1OC(=O)C1CCCCCC)OC(=O)C(CC(C)C)NC=O` (stereo not drawn) [Tetrahydrolipistatin], the cell number is reported as 100.
For `O=c1cc(-c2ccccc2)oc2cc(O)cc(O)c12` [Chrysine], the cell number was 101.
`CCCCCC(O)C=CC1=C(CCCCCCC(=O)O)C(=O)CC1` (stereo not drawn) [Prostaglandin B1] showed a cell number of 101 ± 2.6.
`Br.CN(C)CCCC1(c2ccc(F)cc2)OCc2cc(C#N)ccc21` (stereo not drawn) [Citalopram hydrobromide] showed a cell number of 101.
`CSc1nc(N)c2ncn(C3OC(COP(=O)([O-])OP(=O)([O-])OP(=O)([O-])[O-])C(O)C3O)c2n1.[Na+].[Na+].[Na+].[Na+]` (stereo not drawn) [2-Methylthioadenosine triphosphate tetrasodium] showed a cell number of 102.
Molecule `CCCN(CCC)C(=O)C(CCC(=O)O)NC(=O)c1ccccc1` (stereo not drawn) [Proglumide] has a cell number of 109.
Work on `O=c1cc(-c2ccccc2)[nH]c2nc(Cl)ccc12` [7-Chloro-4-hydroxy-2-phenyl-1,8-naphthyridine] yielded a cell number of 76.7.
`O=C1Cc2c([nH]c3ccc(Br)cc23)-c2ccccc2N1` [Kenpaullone] was tested, and the cell number was 76.3 ± 6.3.
Work on `S=c1ccss1` [1,2-Dithiole-3-thione] yielded a cell number of 101.
With `OC1(c2ccc(Cl)cc2)CCN(Cc2c[nH]c3ccccc23)CC1` the cell number was 94.6.
`C=C(CC)C(=O)c1ccc(OCC(=O)O)c(Cl)c1Cl` [Ethacrynic Acid] gave a cell number of 100.
`COc1cccc(OC)c1OCCNCC1COc2ccccc2O1.Cl` (stereo not drawn) [WB-4101 hydrochloride] showed a cell number of 102.
With `O=c1c(O)c(-c2ccc(O)cc2)oc2cc(O)cc(O)c12` [Kaempferol] the cell number was 98.4.
With `CC1=C(C)C(=O)C(CCCCC#CCCCC#CCO)=C(C)C1=O` [Docebenone] the cell number was 93.3.
`CCCCCCCCCC(=O)NC(CN1CCOCC1)C(O)c1ccccc1.Cl` (racemic) gave a cell number of 94.
`CN(C)CCC(c1ccc(Br)cc1)c1ccccn1.O=C(O)C=CC(=O)O` (single isomer, unassigned; (+)) [(+)-Brompheniramine maleate] was tested, and the cell number was 96.5.
With `CC(=O)NC(CSCC=C(C)CCC=C(C)C)C(=O)O` (stereo not drawn) the cell number was 101.
`COc1ccc(Cl)cc1NC(=O)Nc1cc(C)nc2ccccc12` [N-(5-Chloro-2-methoxyphenyl)-N'-(2-methyl-4-quinolinyl)urea] gave a cell number of 90.
`O=c1onc2cnc3ccccc3n12` showed a cell number of 101.
For `CC1(NC(=O)CBr)CCC(C(C)(C)NCC(O)COc2cccc3[nH]ccc23)CC1` (racemic), the cell number was 95.8.
With `CCN1CCCC1CNC(=O)c1c(OC)ccc(Br)c1OC` (stereo not drawn) [Remoxipride] the cell number was 101.
`Cc1cccc(Nc2ccccc2C(=O)O)c1C` [Mefenamic acid] gave a cell number of 104.
In the case of `NC(CCC(=O)NC(CS)C(=O)NCC(=O)O)C(=O)O` (stereo not drawn) [Glutathione], the cell number is reported as 101.
With `Cc1cc(Nc2nc(-c3ccccc3)nc3ccccc23)n[nH]1` [GSK-3 Inhibitor XIII] the cell number was 57.
`O=C(CCc1ccc(O)cc1)c1c(O)cc(O)cc1OC1OC(CO)C(O)C(O)C1O` (stereo not drawn) [Phlorizine] gave a cell number of 101.
Molecule `CCN(CC)CC#CCOC(=O)C(O)(c1ccccc1)C1CCCCC1.Cl` (stereo not drawn) [Oxybutynin Chloride] has a cell number of 101.
In the case of `COc1cc(C(=O)c2ccc3ncccc3c2)cc(OC)c1OC` [quinolin-6-yl(3,4,5-trimethoxyphenyl)methanone], the cell number is reported as 59.6.
